# Assay results as given in PubChem BioAssay (NCI).
# Compounds without any hit were thinned out: in the full panel of roughly 79,000, 15% have a hit. The source made the active and inactive calls. No stated cut-off is given here; in the data, active means growth inhibition above about 70%; inactive means the rest.
# Experiment: NCI Yeast Anticancer Drug Screen. Data for the mec2-1 strain (AID 157)
# Settings: S. cerevisiae mec2-1 strain, at 50.0 µM, hits give high values
# Method in brief: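 Mutant yeast (mec2-1) grown with compound; growth inhibition relative to vehicle control reported.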
row,Structure (SMILES),growth inhibition
1,COc1nc2ccccc2s1,-15.2% (inactive)
2,CCCCCCCCCCCCCCCCCCSC(=N)N,-16.7% (inactive)
3,CCC(=O)Oc1c(C)cc(O)c2ccccc12,-49.6% (inactive)
4,C=CC(C)(C)n1cc(C2=C(O)C(=O)C(c3cn(C(C)(C)C=C)c4ccccc34)=C(O)C2=O)c2ccccc21,-26.6% (inactive)
5,COC1OC(COC(C)=O)C(OC(C)=O)C(OC(C)=O)C1OC(C)=O (stereo not drawn),3.05% (inactive)
6,Nc1ncc([N+](=O)[O-])cn1,-4.7% (inactive)
7,CC(=O)c1cccc(NS(=O)(=O)c2ccc(C)cc2)c1,-21.2% (inactive)
8,COc1ccc(C(=O)C(=O)c2ccccc2)cc1,34.1% (inactive)
9,CN(C)CCOC(=O)Nc1ccc(Cc2ccc(NC(=O)OCCN(C)C)cc2)cc1,-25.2% (inactive)
10,O=S(=O)(OCCOS(=O)(=O)c1ccccc1)c1ccccc1,1.45% (inactive)
11,CCOC(=O)C(=O)CC(=O)c1ccccc1,8.05% (inactive)
12,c1ccc(Nc2ccccn2)nc1,-13.8% (inactive)
13,O=[N+]([O-])c1c(O)c(CNCCCO)cc(CNCCCO)c1O,29.8% (inactive)
14,O=C(Nc1ccccc1)c1ccco1,33.2% (inactive)
15,C[n+]1cc2cc3c(cc2c2ccccc21)OCO3,35% (inactive)
16,COc1ccc(C)cc1NC(=O)SC(C)C,-18.9% (inactive)
17,Cc1ccc([N+](=O)[O-])c(C)n1,-23.1% (inactive)
18,O=C(CCl)Nc1ccccc1SCc1cc(Cl)cc2c1OCOC2,-16.4% (inactive)
19,CCOC(=O)c1ccc(NC(C)=O)o1,11.3% (inactive)

row,Structure (SMILES),growth inhibition
1,COc1cc(OC)c2cc(C(=O)c3ccc(C#N)cc3)c(=O)oc2c1,-12.1% (inactive)
2,CCN1CCCC(N2c3ccccc3Sc3ccccc32)C1 (stereo not drawn),-15.2% (inactive)
3,Cc1cc(NC(=O)c2ccccc2)c(Cl)cc1N,-33.9% (inactive)
4,CCC1CCC(C)NC1 (stereo not drawn),2.75% (inactive)
5,CSc1cnc2ccccc2n1,-5.95% (inactive)
6,CC(O)C(F)(F)C(F)(F)C(F)(F)F (stereo not drawn),-16.6% (inactive)
7,C=CC1=NC(C)(C)CC(C)O1 (stereo not drawn),-15.2% (inactive)
8,Cn1/c(=N\N=C\c2ccccc2OCCO)sc2ccccc21,17.9% (inactive)
9,CN(C)c1ccc2c(N(C)C)cc(N(C)C)nc2c1,-4.3% (inactive)
10,NC(CO)(CO)c1ccccc1,13.1% (inactive)
11,O=C(c1ccccc1)c1ccc(-c2ccc(O)cc2)cc1,23.5% (inactive)
12,Oc1cc(O)c2c(c1)O[C@H](c1ccc(O)c(O)c1)[C@@H](O)C2,-17.9% (inactive)
13,O=CNCCc1ccccc1,-9.05% (inactive)
14,CCOC(=O)C1(N)CCCCC1,0.45% (inactive)
15,O=S1(=O)c2ccccc2Oc2ccccc21,-19.4% (inactive)
16,Cc1ccc(C)c2c1CCC2=O,3.85% (inactive)
17,Cc1c(Cl)cccc1N=C=S,-24% (inactive)
18,NC(CSSCC(N)C(=O)O)C(=O)O (stereo not drawn),-20% (inactive)

# Experiment: NCI Yeast Anticancer Drug Screen. Data for the sgs1 mgt1 strain (AID 161);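 further: 0% = growth of cultures given vehicle only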
# Settings: S. cerevisiae sgs1 mgt1 strain, at 50.0 µM, hits give high values
# Method in brief: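 Percent growth inhibition was derived by comparing compound-exposed mutant yeast with vehicle-exposed cultures. The strain carries alterations in DNA damage repair.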
row,Structure (SMILES),growth inhibition
1,COc1nc2ccccc2s1,13.1% (inactive)
2,CCCCCCCCCCCCCCCCCCSC(=N)N,-9.1% (inactive)
3,CCC(=O)Oc1c(C)cc(O)c2ccccc12,18.7% (inactive)
4,C=CC(C)(C)n1cc(C2=C(O)C(=O)C(c3cn(C(C)(C)C=C)c4ccccc34)=C(O)C2=O)c2ccccc21,-2.3% (inactive)
5,COC1OC(COC(C)=O)C(OC(C)=O)C(OC(C)=O)C1OC(C)=O (stereo not drawn),47.2% (inactive)
6,Nc1ncc([N+](=O)[O-])cn1,-29% (inactive)
7,CC(=O)c1cccc(NS(=O)(=O)c2ccc(C)cc2)c1,-18.1% (inactive)
8,COc1ccc(C(=O)C(=O)c2ccccc2)cc1,31.9% (inactive)
9,CN(C)CCOC(=O)Nc1ccc(Cc2ccc(NC(=O)OCCN(C)C)cc2)cc1,-1.75% (inactive)
10,O=S(=O)(OCCOS(=O)(=O)c1ccccc1)c1ccccc1,-0.9% (inactive)
11,CCOC(=O)C(=O)CC(=O)c1ccccc1,-5.75% (inactive)
12,c1ccc(Nc2ccccn2)nc1,-21% (inactive)
13,O=[N+]([O-])c1c(O)c(CNCCCO)cc(CNCCCO)c1O,18.9% (inactive)
14,O=C(Nc1ccccc1)c1ccco1,13.8% (inactive)
15,C[n+]1cc2cc3c(cc2c2ccccc21)OCO3,30% (inactive)
16,COc1ccc(C)cc1NC(=O)SC(C)C,9.4% (inactive)
17,Cc1ccc([N+](=O)[O-])c(C)n1,6.2% (inactive)
18,O=C(CCl)Nc1ccccc1SCc1cc(Cl)cc2c1OCOC2,21.6% (inactive)

row,Structure (SMILES),growth inhibition
1,CCOC(=O)c1ccc(NC(C)=O)o1,-3.35% (inactive)
2,COc1cc(OC)c2cc(C(=O)c3ccc(C#N)cc3)c(=O)oc2c1,25.1% (inactive)
3,CCN1CCCC(N2c3ccccc3Sc3ccccc32)C1 (stereo not drawn),8% (inactive)
4,Cc1cc(NC(=O)c2ccccc2)c(Cl)cc1N,-11.9% (inactive)
5,CCC1CCC(C)NC1 (stereo not drawn),17.2% (inactive)
6,C=CC1=NC(C)(C)CC(C)O1 (stereo not drawn),9.75% (inactive)
7,Cn1/c(=N\N=C\c2ccccc2OCCO)sc2ccccc21,18.8% (inactive)
8,CN(C)c1ccc2c(N(C)C)cc(N(C)C)nc2c1,-17.1% (inactive)
9,NC(CO)(CO)c1ccccc1,10.5% (inactive)
10,O=C(c1ccccc1)c1ccc(-c2ccc(O)cc2)cc1,24.9% (inactive)
11,Oc1cc(O)c2c(c1)O[C@H](c1ccc(O)c(O)c1)[C@@H](O)C2,2.75% (inactive)
12,NNc1ncccn1,31.4% (inactive)
13,O=CNCCc1ccccc1,6.85% (inactive)
14,CCOC(=O)C1(N)CCCCC1,11.1% (inactive)
15,O=S1(=O)c2ccccc2Oc2ccccc21,-23.7% (inactive)
16,Cc1ccc(C)c2c1CCC2=O,13.8% (inactive)
17,Cc1c(Cl)cccc1N=C=S,15.4% (inactive)
18,NC(CSSCC(N)C(=O)O)C(=O)O (stereo not drawn),1.35% (inactive)
